From PubChem BioAssay AID687 (PCMD, 2007)
Out of some 33,000 compounds screened, about 95 (0.3%) were called active. What follows is part of a selection rich in actives, with near analogues and random picks from the rest. Unmarked numbers belong to inactive results.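 How the source made its calls: active means inhibition above 40% in the primary screen; inactive means the rest.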

target: Coagulation factor XI (Homo sapiens) (UniProt P03951); assay: human FXIa protease inhibitors, primary screen, biochemical, single compound per well (AID 687); details: purified human FXIa, fluorogenic AMC substrate cleavage; at 10 µM; stronger effect = higher value;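 further: 0% = enzyme without compound and 100% = blank wells lacking enzyme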
Sequence (P03951 19-387 limits assumed): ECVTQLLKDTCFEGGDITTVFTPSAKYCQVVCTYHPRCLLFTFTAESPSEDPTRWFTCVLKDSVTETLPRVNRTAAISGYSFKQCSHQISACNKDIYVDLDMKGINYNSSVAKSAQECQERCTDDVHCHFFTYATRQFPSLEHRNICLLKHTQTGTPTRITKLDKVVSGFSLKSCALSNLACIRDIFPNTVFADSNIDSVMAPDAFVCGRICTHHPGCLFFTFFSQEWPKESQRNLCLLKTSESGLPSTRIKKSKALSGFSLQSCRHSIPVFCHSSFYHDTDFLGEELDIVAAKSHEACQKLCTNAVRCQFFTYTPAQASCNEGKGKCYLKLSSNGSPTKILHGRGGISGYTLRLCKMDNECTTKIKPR
Sequence (P03951 388-625 limits assumed): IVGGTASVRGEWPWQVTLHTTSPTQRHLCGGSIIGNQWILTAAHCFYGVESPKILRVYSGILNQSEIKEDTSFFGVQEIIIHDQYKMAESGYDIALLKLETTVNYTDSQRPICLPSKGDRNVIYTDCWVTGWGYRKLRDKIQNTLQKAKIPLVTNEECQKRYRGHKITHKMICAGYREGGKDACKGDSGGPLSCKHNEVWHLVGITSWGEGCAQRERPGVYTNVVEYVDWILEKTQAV

SMILES | inhibition
O=C(CN1CCCCCC1)N1c2ccccc2Sc2ccc(C(F)(F)F)cc21 | 2.04%
C=C(C)CNC(=S)/N=c1\scc(C)n1CC | -6.03%
CC1=NN(C(C)C)C(=O)C1 | 28.4%
O=C(CN1CCN(C(=O)c2ccco2)CC1)Nc1ccc2c(c1)OCO2 | -13.2%
O=C(CCN1C(=O)c2ccccc2C1=O)Nc1cccc(F)c1 | 21.9%
CC(=O)c1c(C)[nH]c(C(=O)NCc2ccc(C)cc2)c1C | 4.49%
C=CCn1c(SCc2c(C)noc2C)nc2sc3c(c2c1=O)CCC(C)C3 (centres undefined) | -0.06%
Cc1cccc(C)c1NC(=O)CCCSc1nnc(-c2ccco2)n1-c1ccccc1 | -0.71%
Cc1[nH]n(-c2ccc(Cl)cc2)c(=O)c1/C=N/n1c(C)nc2ccccc2c1=O | 4.91%
CC(CN1CCOCC1)c1ccccc1 (centres undefined) | 7.1%
O=C(COc1ccc(Cl)cc1)Nc1ccccc1CO | 2.06%
CCOC(=O)c1c(C)nc2c(c1C)c(=O)oc1ccccc12 | 43.4% (active)
O=C(CCN1c2ccccc2Sc2ccccc21)Nc1ccccc1 | -11.6%
CCOc1c(Cl)cc(/C=N/O)cc1OC | -2.81%
COC(=O)/C(=C\Nc1ccccc1)NC(=O)c1ccc(Cl)cc1Cl | 7.22%
CCOC(=O)c1cnc(SCC(=O)Nc2ccccc2C(=O)OC)nc1N | -1.2%
Cc1ccc(S(=O)(=O)N2CCN(Cc3cccc(C)c3O)CC2)cc1 | -1.32%
COC(=O)c1cccc(N(C(=O)c2ccco2)C(C(=O)NC2CCCC2)c2ccco2)c1 (centres undefined) | -11.4%
N#C/C(=C(\O)CCl)c1nnc2n1CCCCC2 | -2.88%
CCOC(=O)CN(Cc1ccc(OC)c(OC)c1)S(=O)(=O)c1ccc(OC)cc1 | 6.28%
O=C(C(NS(=O)(=O)c1cccc2nsnc12)c1ccccc1)N1CCN(c2ccccc2)CC1 (centres undefined) | 4.95%
CN(C)CCNC(=O)C(C(=O)c1ccccc1)n1ccccc1=O (centres undefined) | -0.81%
CC(C)C(=O)NC(NC(=S)NC1CCS(=O)(=O)C1)C(Cl)(Cl)Cl (centres undefined) | 0.31%
COC(=O)C1=C(C)Nc2ncnn2C1c1cccnc1 (centres undefined) | -8.85%
c1ccc2[nH]c(NCCN3CCOCC3)nc2c1 | -1.88%

SMILES | inhibition
CCOc1ccc(-c2nc(C)sc2CC(=O)O)cc1 | -1.47%
CCOC(=O)c1cc2ccccc2nc1C | -0.46%
COc1ccc(-n2nc3c(c2NC(=O)Cc2cccc(C)c2)CS(=O)C3)cc1 (centres undefined) | 4.35%
O=C1CSC(c2ccc(Cl)cc2)N1 (centres undefined) | -2.99%
CCc1nc(N2CCN(c3nc(C)cc(C)n3)CC2)c2oc3ccccc3c2n1 | -4.81%
COCCn1c(C)cc(C2=NNC(=Nc3ccc(F)cc3)SC2)c1C | -6.11%
Cc1ccccc1N1CCN(CCCOc2ccc3c(C)cc(=O)oc3c2)CC1 | 3.75%
COCCCNC(=O)C1CC(=O)N(CCc2ccccc2)C1 (centres undefined) | 7.75%
COc1ccc(-n2nc(C(=O)NCC(=O)Nc3cccc(C)n3)c3ccccc3c2=O)cc1 | -9.02%
Cc1ccc(CNC(=O)C2CCCN2C(=O)NCc2ccccc2)cc1 (centres undefined) | 26.7%
CCOC(=O)c1ccc(COC(=O)c2cc(=O)[nH]c3ccccc23)o1 | 0.06%
COc1ccc(NC(=S)N2N=CCC2c2ccccc2)cc1 (centres undefined) | 0.63%
O=C(Cc1c(F)cccc1Cl)N1CCN(C(=O)c2ccco2)CC1 | 2.75%
Cc1ccc(-c2noc(CSc3nnc(-c4ccncc4)n3-c3ccc(F)cc3)n2)cc1 | 4.76%
O=C(NCc1ccco1)C1(c2ccc(Cl)cc2)CCCC1 | -4.42%
O=C(NCc1ccc2c(c1)OCO2)C12CC3CC(CC(C3)C1)C2 | -3.87%
CC(C)(C)Oc1ncc(Br)c(OC(C)(C)C)n1 | -4.12%
CC(=O)Nc1ccccc1OC(=O)N1CCOCC1 | -4.74%
CC1CCC2(CC1)NC(=O)N(CC(=O)c1cccn1C)C2=O (centres undefined) | -10.7%
Cc1cccc(N2CCN(C(=O)c3cnn4c(C(F)F)cc(-c5ccccc5)nc34)CC2)c1C | 3.2%
Cc1cc(C(=O)Nc2c(C)nn(Cc3ccccc3)c2C)on1 | 9.91%
Cn1c(CC(=O)Nc2ccccc2)nnc1SCC(=O)c1ccccc1 | -6.46%
COc1ccc(CCN(C)CCN2C(=O)c3ccccc3C2=O)cc1OC | -0.63%
Cc1cc(C(F)(F)F)n2ncc(-c3ccccc3)c2n1 | -2.08%
CSc1nc(C)cc(SC(C(C)=O)C(=O)Nc2ccccc2)n1 (centres undefined) | 0.47%

SMILES | inhibition
CCOc1ccc(C(=O)NCCCN2CCCC2=O)cc1 | -9.62%
C=CCC(NCc1ccco1)c1ccc(OC)cc1 (centres undefined) | 4.05%
CCOc1cccc(NC(=O)Cn2nc(-c3ccc4c(c3)OCCO4)ccc2=O)c1 | -4.23%
COC(=O)c1ccc(Sc2ccc(F)cc2)c(N)c1 | 1.93%
CCOC(=O)C1=C(C)NC2=C(C(=O)CC(C)(C)C2)C1c1ccsc1 (centres undefined) | 1.22%
CC(C)(C)c1nc2ccccc2c(=O)n1N1C(=O)c2ccccc2C1=O | 2.66%
Cc1cccc(C)c1NC(=O)CSc1nnc(-c2ccccc2)n1Cc1ccc2c(c1)OCO2 | 3.72%
CC(C)(C)NC(=O)CN(Cc1cccs1)C(=O)CNS(=O)(=O)c1ccccc1 | -7.23%
Cc1ccc(OCC(=O)Nn2cnc3ccccc32)cc1 | 13.2%
CCC(=O)N(Cc1ccccc1)c1ccccn1 | -8.8%
CCCOc1ccc(C2NC(=O)NC(c3ccccc3)=C2C(C)=O)cc1OCC (centres undefined) | -6.35%
CCOc1ccc(S(=O)(=O)N2CCCCCC2)c2ccccc12 | -9.47%
CCN1CC=C2C(C#N)=C(N)C(C#N)(C#N)[C@H](c3ccoc3)[C@H]2C1 | 1.2%
Cc1ccnc(NC(=O)c2ccc(NC(=O)c3ccco3)cc2)c1 | 1.44%
CC(=O)Nc1cccc(Oc2cc(C#N)c(C#N)cc2N2CCOCC2)c1 | 2.12%
COc1ccc(-c2cc(C)nc3nc(N)nn23)cc1 | -7.55%
COc1cc2c(cc1OC)C(C(C)C)=NC(C)(C)C2 | 2.2%
Cc1cccc(Cn2c(SCCO)nc3c2c(=O)n(C)c(=O)n3C)c1 | -5.34%
CCNC(=O)N1CCNC(=O)C1CC(=O)Nc1ccc(C(=O)OCC)cc1 (centres undefined) | -0.73%
O=P(c1ccc2c(c1)OCCO2)(N1CCOCC1)N1CCOCC1 | 2.3%
CC(C)C(=O)Nc1nnc(Sc2ccc(N(C)C)cc2)s1 | -3.42%
CC1CC(C)CN(C(=O)CSc2nnc(CSc3ncccn3)n2C)C1 (centres undefined) | -0.18%
COC(=O)C1CCN(CC(N)=O)CC1 | -11.2%
C=CCN(C(=O)Cn1ncc2c1-c1cc(C)ccc1OC2)c1ccccc1 | 7.94%
CCn1c(CC(=O)Nc2ccc(C)cc2)nnc1SCC(=O)Nc1nc(C)cs1 | 0.06%

SMILES | inhibition
Cc1ccc(C(=O)N2CCN(C3CCCCC3)CC2)s1 | -2.79%
COc1ccccc1NC(=O)/C=C/C(N)=O | 4.44%
O=C(c1ccco1)N1CCN(C(=O)C2CCCN(S(=O)(=O)c3cccc4nsnc34)C2)CC1 (centres undefined) | -6.85%
CC(C)(C)c1cc(=O)n2c(nc3ccccc32)[nH]1 | 2.42%
Cc1cc(C)nc(N2C(=O)CC(Cc3ccccc3)C2=O)n1 (centres undefined) | -0.09%
COn1c(=O)c(=O)n(OC)c2ccccc21 | 3.76%
CC1(C)N=C(c2ccccn2)C(C)(C)N1O | -1.83%
CC(C)C(c1nnnn1Cc1ccccc1)N1CCC(C(N)=O)CC1 (centres undefined) | 3.2%
CCCC(=O)C1CCN(Cc2ccccc2)CC1 | 9.51%
COc1ccccc1Nc1nc(N)nc(CN(C)C2CCCCC2)n1 | -1.79%
Nn1c(SCC(=O)NC2CCCC2)nnc1-c1ccccc1F | -0.95%
CCOc1cc(CN2CCN(C(=O)CC(C)C)CC2)ccc1OC | 0.6%
CCC(=O)NC(Nc1nc2ccc(C)cc2s1)(C(=O)OC)C(F)(F)F (centres undefined) | 0.39%
CCCc1nc2oc3c(OCC)ncnc3c2c2c1COC(C)(C)C2 | 26%
COC(=O)Nc1ccc(S(=O)(=O)N2CCN(CCN3C(=O)C4C5C=CC(C5)C4C3=O)CC2)cc1 (centres undefined) | 7.92%
CC1(C)CC(=O)NC=C(c2ccccc2)C1 | 2.57%
CC1(C)Cc2c(sc3nc(SCC(=O)NCc4ccccc4)n(-c4ccccc4)c(=O)c23)CS1 | 1.32%
CCOC(=O)c1cnc2sccn2c1=O | 6.51%
Cc1cc(C)n(C(=O)CCNC(=O)c2ccccc2Cl)n1 | -5.37%
CCOC(=O)N1CCN(Cc2nc(N)nc(Nc3ccc(C)cc3)n2)CC1 | 17.1%
CSc1ccccc1NC(=O)c1cc(C2CC2)on1 | 5.92%
COc1ccccc1CNS(=O)(=O)c1ccc(C)cc1 | -5.43%
O=C(CCn1c(SCC(=O)c2ccccc2)nc2ccccc2c1=O)NCc1ccc(F)cc1 | -1.87%
O=c1[nH][nH]c(C(F)(F)F)c1C=NCc1ccccc1Cl | -12.4%
